# Test results published in PubChem BioAssay (NCATS).
# Several values for one entry are separate records, joined by “and”; a condition that tells them apart may be missing. Equal entries are not always repeated. Results filed as inconclusive are left out. Some structures have more than one record in an assay (separate samples or runs), and their calls can disagree. Activity calls are given as the source filed them. Unless noted, calls come from the whole dose curve; as a rule, active = well fitted curve in the direction sought with a large enough effect; inconclusive = small, poorly fitted or top-dose-only effect, or another doubt; inactive = no such curve, though single readings can be large; an effect the other way counts as inactive or inconclusive.
# Key:
# [1] = target: Cytochrome P450 2C9 (Homo sapiens) (UniProt P11712); test: Cytochrome P450 family 2 subfamily C member 9 (CYP2C9) small molecule antagonists: luciferase biochemical (cell-free) qHTS assay (AID 1645842; active = well fitted curve in the direction sought with a large enough effect in the repeat runs; an effect the other way counts as inactive or inconclusive; note: nearly all actives have a fitted effect of over 55% in size; for activity change, negative = inhibition: % is set by controls: 0 for no effect and ±100 for the full control effect)
# Chain of Cytochrome P450 2C9 (Homo sapiens) (P11712 whole entry, looked up): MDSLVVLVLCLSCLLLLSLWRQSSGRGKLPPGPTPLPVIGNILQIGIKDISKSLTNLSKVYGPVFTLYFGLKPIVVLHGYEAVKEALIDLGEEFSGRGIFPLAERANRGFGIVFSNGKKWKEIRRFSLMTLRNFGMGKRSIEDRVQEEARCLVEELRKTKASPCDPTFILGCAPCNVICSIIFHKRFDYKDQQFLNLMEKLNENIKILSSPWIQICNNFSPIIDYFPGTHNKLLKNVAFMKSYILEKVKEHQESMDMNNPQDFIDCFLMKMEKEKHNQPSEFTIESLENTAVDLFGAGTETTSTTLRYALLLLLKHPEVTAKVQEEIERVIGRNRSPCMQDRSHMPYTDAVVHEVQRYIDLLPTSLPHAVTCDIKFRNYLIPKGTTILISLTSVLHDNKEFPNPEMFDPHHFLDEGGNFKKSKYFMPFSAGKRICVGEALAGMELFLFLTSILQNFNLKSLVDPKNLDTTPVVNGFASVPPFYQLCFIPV
# Outline: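 Luminescence, after 20 min with luciferin detection reagent, reflected CYP2C9 turnover during a 1 h NADPH-driven reaction at 37C. Enzyme-substrate mix contained 0.4% bovine serum albumin and was preincubated with compound 10 min at room temperature.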
# [2] = Primary qHTS for inhibitors of nuclear receptor binding SET domain protein 2 (NSD2) in an isogenic RCH-ACV NSD2 p.E1099K mutant (9B) (AID 1645876); note: nearly all actives have a fitted effect of over 70% in size
# [3] = Primary qHTS for inhibitors of nuclear receptor binding SET domain protein 2 (NSD2) in an RCH-ACV wild type WT cells (2C) (AID 1645877); note: nearly all actives have a fitted effect of over 70% in size
# [4] = target: Catechol O-methyltransferase (Homo sapiens) (UniProt P21964); test: Confirmatory Screen for Target Class Profiling of Small Molecule Inhibitors of Methyltransferases (AID 1745852; calls by dose curve; for activity change, negative = inhibition: % is set by controls: 0 for no effect and ±100 for the full control effect); details: MTase-Glo luminescence, SAH detection, recombinant enzyme; measured here: COMT max response; stronger effect = lower value
# Chain of Catechol O-methyltransferase (Homo sapiens) (P21964 whole entry, looked up): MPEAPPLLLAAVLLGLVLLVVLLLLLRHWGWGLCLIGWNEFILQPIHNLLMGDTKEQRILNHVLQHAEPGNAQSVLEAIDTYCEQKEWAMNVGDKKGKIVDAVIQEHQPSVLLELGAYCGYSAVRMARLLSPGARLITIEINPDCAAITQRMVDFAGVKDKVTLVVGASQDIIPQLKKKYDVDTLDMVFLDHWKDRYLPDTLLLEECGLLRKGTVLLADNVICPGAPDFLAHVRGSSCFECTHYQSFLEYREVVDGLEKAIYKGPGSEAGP
# [5] = target: Guanidinoacetate N-methyltransferase (Homo sapiens) (UniProt Q14353); test: as above; details: activity change, negative = inhibition: at 57.3 µM (top of the series) unless noted
# [6] = target: Nicotinamide N-methyltransferase (Homo sapiens) (UniProt P40261); test: as above; details: MTase-Glo luminescence, SAH detection, recombinant enzyme; measured here: NNMT max response; stronger effect = lower value
# Chain of Nicotinamide N-methyltransferase (Homo sapiens) (P40261 whole entry, looked up): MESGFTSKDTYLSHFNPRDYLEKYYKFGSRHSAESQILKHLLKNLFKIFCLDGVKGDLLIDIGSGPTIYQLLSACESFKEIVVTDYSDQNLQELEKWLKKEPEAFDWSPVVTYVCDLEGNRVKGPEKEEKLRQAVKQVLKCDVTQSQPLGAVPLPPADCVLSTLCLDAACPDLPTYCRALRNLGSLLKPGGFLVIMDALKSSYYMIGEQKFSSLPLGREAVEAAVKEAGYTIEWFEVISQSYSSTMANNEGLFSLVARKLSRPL
# [7] = target: Phenylethanolamine N-methyltransferase (Homo sapiens) (UniProt P11086); test: as above; details: MTase-Glo luminescence, SAH detection, recombinant enzyme; measured here: PNMT max response; stronger effect = lower value
# Chain of Phenylethanolamine N-methyltransferase (Homo sapiens) (P11086 whole entry, looked up): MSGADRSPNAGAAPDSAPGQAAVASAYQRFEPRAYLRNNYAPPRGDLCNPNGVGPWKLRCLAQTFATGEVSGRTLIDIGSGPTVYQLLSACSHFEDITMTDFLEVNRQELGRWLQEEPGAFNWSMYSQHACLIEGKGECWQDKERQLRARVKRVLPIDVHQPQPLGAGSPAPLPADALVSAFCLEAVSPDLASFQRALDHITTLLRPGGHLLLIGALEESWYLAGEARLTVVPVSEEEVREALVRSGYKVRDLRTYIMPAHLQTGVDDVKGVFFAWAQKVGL
# Potency is the fitted concentration of half-maximal effect.
SMILES,Potency [1],Potency [2],Potency [3],activity [4] [%],"activity change, negative = inhibition [5] [%]",activity [6] [%],activity [7] [%],Potency [5]
CC(C)c1ccccc1OC(=O)NCCc1ccc2ccccc2c1,0.952 µM (active),inactive,inactive,–,–,–,–,–
Cc1csc2c(N[C@@H](C)CN3CCN(S(=O)(=O)c4ccc(Cl)c(Cl)c4)CC3)ncnc12,6.01 µM (active),2.9 µM (active),8.17 µM (active),–,–,–,–,–
CCN1CCN(Cc2ccc(C(=O)Nc3ccc(C)c(Oc4ccc5c(c4)CC(=O)N5)c3)cc2C(F)(F)F)CC1,23.9 µM (active),16.3 µM (active),16.3 µM (active),–,–,–,–,–
CCOc1cc(C(C)(C)C)ccc1C1=N[C@@](C)(c2ccc(Cl)cc2)[C@@](C)(c2ccc(Cl)cc2)N1C(=O)N1CCN(CC(=O)N2CCOCC2)CC1,21.3 µM (active),1.03 µM (active),1.03 µM (active),–,–,–,–,–
COc1cc2c(cc1OC(C)C)[C@H](c1ccc(Cl)cc1)N(c1ccc(N(C)CC3CCC(N4CCN(C)C(=O)C4)CC3)cc1)C(=O)C2 (stereo not given in full),6.74 µM (active),1.83 µM (active) and 2.09 µM (active),817 nM (active) and 1.18 µM (active),–,–,–,–,–
Cc1nc(C#Cc2ccnc(Cl)c2)c(C)n1-c1ccc(OC(F)(F)F)cc1,8.49 µM (active),18.3 µM (active),10.3 µM (active),–,–,–,–,–
O=C(Nc1ccc(Cl)cc1)c1ccccc1NCc1ccncc1,0.0379 µM (active),10.3 µM (active),18.3 µM (active),–,–,–,–,–
COC(C)(C)CCn1nc(Nc2c(C)cccc2C)c2cnc(Nc3ccc(OCCN4CCCC4)c(F)c3)nc21,6.01 µM (active),103 nM (active) and 263 nM (active),163 nM (active) and 468 nM (active),-6.73,0,-23.2,-4.06,–
C[C@H](Nc1cc2c(-c3ccc4c(c3)OCO4)noc2cn1)c1ccccc1,1.69 µM (active),inactive,inactive,-8.55,-10.4,-7.23,-13.9,–
O=C(Nc1nc2ccc([N+](=O)[O-])cc2s1)C1CCCCC1,19 µM (active),20.5 µM (active),12.9 µM (active),–,–,–,–,–
CNc1cc2[nH]c(=O)n(-c3ccc(NC(=O)NS(=O)(=O)c4ccc(Cl)s4)cc3)c(=O)c2cc1F,inactive,inactive,inactive,–,–,–,–,–
COc1cc2ncnc(Nc3cccc(I)c3)c2cc1OC,13.5 µM (active),16.3 µM (active),14.5 µM (active) and inactive,-55.8,–,-40.1,-56.9,34.1 µM (active)
COc1ccc(-c2cnc3c(-c4cccc5ncccc45)cnn3c2)cc1,12 µM (active),inactive,inactive,–,–,–,–,–
Clc1ccc(Cn2c(Cc3ccccc3)nc3ccccc32)cc1,9.52 µM (active),11.5 µM (active),18.3 µM (active),-6.59,-6.78,-51,-7.3,–
NS(=O)(=O)Nc1ncnc(OCCOc2ncc(Br)cn2)c1-c1ccc(Br)cc1,4.77 µM (active),16.3 µM (active),11.5 µM (active),–,–,–,–,–
O=S(=O)(N[C@H]1CCCC[C@@H]1N1CCOCC1)c1ccc(Cl)cc1,5.35 µM (active),inactive,inactive,–,–,–,–,–
C=CC(=O)Nc1cccc(Nc2nc(Nc3ccc(OCCOC)cc3)ncc2F)c1,3.38 µM (active),3.72 µM (active),3.72 µM (active),-40.1,–,-65.2,-40.1,27.1 µM (active)
O=C(Nc1ccc(-c2ccnc(Nc3ccc(N4CCOCC4)cc3)n2)cc1)C1CCCN1 (stereo not given),2.13 µM (active),4.61 µM (active),4.11 µM (active),–,–,–,–,–
COc1cc2c(cc1OC)CN(C(=O)/C=C/c1c(-c3ccccc3)n(C)c3ncccc13)CC2,0.268 µM (active),8.17 µM (active),11.5 µM (active),-6.33,-4.03,-30.5,-5.99,–
COc1cc(/C=N\NC(=O)c2ccc3c(c2)OCO3)ccc1OCc1ccccc1,2.39 µM (active),inactive,inactive,-3.52,1.69,-20.5,-1.07,–
CC1=C(C(=O)OC2CCCCC2)C(c2ccc([N+](=O)[O-])cc2)C2=C(CC(C)(C)CC2=O)N1 (stereo not given),12 µM (active),inactive,inactive,-30.3,–,-8.48,-64.1,19.2 µM (active)
